Our source for the inhibition values is PubChem BioAssay AID1053197 (The Scripps Research Institute Molecular Screening Center, 2014).

The term inhibition denotes the relative decrease from the control value, in per cent.

Hit rate of the full screen: of about 370,000 compounds, about 2,600 (0.7%) were called active.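 The calls were made as follows: active = inhibition above a cutoff: mean of compounds within the control limits plus 3 SD of those (cut at about 17% in these data); inactive = the rest.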 What follows is part of a selection rich in actives, with near analogues and random picks from the rest.

Chain of Sialate O-acetylesterase (Homo sapiens) (Q9HAT2 whole entry, looked up): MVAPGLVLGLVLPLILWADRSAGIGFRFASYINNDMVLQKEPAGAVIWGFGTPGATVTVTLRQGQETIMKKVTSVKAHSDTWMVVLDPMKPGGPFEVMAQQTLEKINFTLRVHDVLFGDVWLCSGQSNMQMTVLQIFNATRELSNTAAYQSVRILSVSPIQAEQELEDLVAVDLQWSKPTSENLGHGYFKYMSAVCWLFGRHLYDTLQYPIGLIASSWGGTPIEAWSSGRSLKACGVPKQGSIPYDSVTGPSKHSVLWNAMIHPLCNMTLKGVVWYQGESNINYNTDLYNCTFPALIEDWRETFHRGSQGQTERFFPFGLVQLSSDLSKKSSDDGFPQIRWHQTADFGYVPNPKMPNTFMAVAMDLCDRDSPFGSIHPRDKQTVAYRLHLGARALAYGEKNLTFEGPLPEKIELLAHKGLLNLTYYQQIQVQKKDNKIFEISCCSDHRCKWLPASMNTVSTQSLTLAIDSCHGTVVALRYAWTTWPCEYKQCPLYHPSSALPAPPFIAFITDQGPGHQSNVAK

This experiment concerns the target Sialate O-acetylesterase (Homo sapiens) (UniProt Q9HAT2). The experiment is described as follows: blockers of sialate O-acetylesterase activity-probe labeling – biochemical, fluorescence polarization, FP-Rh probe, 1536-well HTS, primary screen (AID 1053197).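 Also: 0% = plate median of compound wells and 100% = probe without SIAE protein.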 The conditions noted are these: SIAE FP-Rh probe binding, at 9.66 µM, active compounds read high. A general note: In fluorescence polarisation assays a small probe gives low polarisation when free and higher when bound to something large.
Regarding `Cc1cccc(C(=O)N2CCC(c3nc4ccccc4s3)CC2)c1`, the inhibition was 1.7% (inactive).
Turning to `Oc1ccccc1C1=NN(c2ccccc2)C(c2ccccc2)C1` (centres undefined), the inhibition was 20.5% (active).
Turning to `COC(=O)[C@]12C[C@H](CC(=O)NCC34CC5CC(CC(C5)C3)C4)C(=O)N(Cc3ccc(Cl)cc3Cl)C1=C[C@H](COCc1ccccc1)O[C@@H]2C`, the inhibition is -3.29% (inactive).
As for `CCCCC[C@H](C)N1C[C@@H](COCc2ccccc2)Oc2cc(N3CC[C@@H](N(C)C)C3)ccc2S1(=O)=O`, the inhibition is 23.3% (active).
In the case of `Cc1ccc(Cn2cc(CN3[C@@H](CC(C)C)COc4ccc(Cl)cc4S3(=O)=O)nn2)cc1`, the inhibition was 1.1% (inactive).
Take `Cc1nc2cc(NCc3cccs3)ccc2n1C`: the inhibition was 82.8% (active).
For `CC(C)(C)OC(=O)NCCc1ccccc1/C=C/S(=O)(=O)NCc1ccc(F)cc1`, the inhibition was 3.43% (inactive).
Consider `CC(NS(=O)(=O)c1ccc(Cl)cc1)C(=O)Nc1ccc2c(c1)OCCO2` (centres undefined), for which the inhibition is 17.1% (active).
Under `C=CCN1C(C(=O)OC)CN(Cc2cn(Cc3ccccc3)nn2)CCS1(=O)=O` (centres undefined) stands 5.02% (inactive).
Under `O=S1(=O)c2c(NCc3ccco3)cccc2Oc2ccccc2CN1Cc1cn(Cc2cccc(C(F)(F)F)c2)nn1` stands -2.9% (inactive); under `Cc1cccc(NC(=O)C[C@H]2CC[C@H]3[C@@H](COc4ccc(NC(=O)Nc5ccccc5)cc4C(=O)N3C)O2)c1`, -1.56% (inactive).
For the molecule `COc1ccc(/C=N/Nc2ncnc3sc4c(c23)CCCC4)cc1O`, the inhibition was -1.15% (inactive).
In the case of `CCCC1CCC2(CCCN2CCOC(=O)NCc2ccccc2)CC1` (centres undefined), the inhibition is -1.37% (inactive).
As to `COC(=O)[C@]12C[C@H](CC(=O)N3CCN(C(=O)C4CC4)CC3)C(=O)N(CCC3=CCCCC3)C1=C[C@H](C(C)C)O[C@@H]2C1CC1`, the inhibition is 0.92% (inactive).
Regarding `CCn1c2ccccc2c2cc(NC(=O)CSc3nnc(-c4ccccc4)n3-c3ccc(C)cc3)ccc21`, the inhibition is 4.72% (inactive).
Regarding `COc1cccc(CNC(=O)CNS(=O)(=O)c2ccc3nc(C)sc3c2)c1OC`, the inhibition is 2.11% (inactive).
Under `O=C(NCc1ccco1)/C(=C/c1cccc([N+](=O)[O-])c1)NC(=O)c1ccco1` stands -7.3% (inactive); under `CCCCn1c(N)c(N(CC(C)C)C(=O)CN(C)S(=O)(=O)c2ccc(F)cc2)c(=O)[nH]c1=O`, 2.93% (inactive); under `O=C(OCC#CCSc1nnc(-c2ccco2)o1)c1ccc(F)cc1`, -3.86% (inactive).
Regarding `CC[C@@H](CCC(=O)N(c1ccccc1)c1ccccc1)C1CC1`, the inhibition was -1.88% (inactive).
With `COc1ccc(-c2cc(-c3nnc(SCC(=O)Nc4cccc5ccccc45)n3N)[nH]n2)cc1`, the inhibition is 1.67% (inactive).
Take `COc1ccc(-n2c(SCC(=O)Nc3ccc(C)c(Cl)c3)nc3ccccc3c2=O)cc1`: the inhibition is -5.2% (inactive).
As for `COc1ccc(CSc2nnc(SCC(=O)Nc3ccccc3C(F)(F)F)s2)cc1`, the inhibition is 2.74% (inactive).
As for `C=CCN(C(=O)[C@@H](CCCC)[C@@H](O)c1ccc(Cl)cc1)c1ccccc1`, the inhibition was -2.75% (inactive).
